Compound activity as filed in PubChem BioAssay.
HT1080NT lethal: kills 2HG-producing HT-1080-NT fibrosarcoma cells; HT-1080-NT fibrosarcoma viability, CellTiter-Glo ATP luminescence, 48 h; Potency, µM (titrated, usually from 46.1 µM), hits mostly cytotoxic; hit rate 1.6% among 360,000;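 note: NT is the 2HG producing partner of a matched IDH1 knockdown line; nearly all actives have a fitted effect of over 55% in size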
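Toxicity toward the 2HG-producing NT line was scored as %Activity, normalised to DMSO and no-cell wells, from CellTiter-Glo luminescence after 48 hours' treatment.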
ELG1 repair inh: ELG1-dependent DNA repair inhibition; Potency, µM (top dose mostly 46.1 µM), hits mostly inhibitors; hit rate 2.3% among 330,000; HEK293T ELG1-luciferase reporter, luminescence, 16 h; DNA damage induced by 5-fluorouridine; note: nearly all actives have a fitted effect of over 55% in size
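HEK293T cells expressing luciferase-tagged ELG1 (2,000/well) received 5-Fluorouridine plus compound or DMSO for 16 hr at 37 °C. Luciferase was read by ONE-Glo luminescence after 30 min at room temperature.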
HT1080 IDH1KD tx: toxicity to HT-1080 IDH1 knockdown cells (counter line); AID 686971; hit rate 2% among 360,000; HT-1080 IDH1 knockdown viability, ATP luminescence, 48 h; Potency, µM (series often up to 46.1 µM), actives largely listed as cytotoxic
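Assay cells: HT-1080 with IDH1 knockdown, 750 per well, RPMI/5% FBS. Exposure: 48 h at 37 °C following 2 h pre-incubation. Read: CellTiter-Glo luminescence; fitted concentration-response, curve class assigned.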
IL-1B inflam inh: inhibitors of inflammasome signaling (IL-1 beta secretion); AID 743279; activity change, % at 57.5 µM; hit rate 4.7% among 360,000; THP-1 LPS/ATP IL-1B secretion, AlphaLISA, 16 h; hits give low values; in the data active = activity change below about -50%; inconclusive = mostly about -30% to -49%
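THP-1 cells pretreated 1 hr with compounds (up to 57.5 uM final), then stimulated with LPS (250 ng/mL final) plus ATP (1.25 mM final); secreted IL-1B measured by AlphaLISA after 16 hr, decreased signal indicating inhibition.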
DT40 TDP1 CPT: DT40-hTDP1 cell growth loss with CPT | AID 686979 | Potency, µM (top dose mostly 46.2 µM), usual class: inhibitors | chicken DT40 Tdp1-/-;hTDP1 cells + 20 nM CPT, ATP luminescence, 48 h | hit rate 12% among 420,000; note: nearly all actives have a fitted effect of over 55% in size
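Chicken DT40 Tdp1-/- cells stably complemented with human TDP1 were seeded at 400 cells/well in medium containing 20 nM camptothecin, exposed to pin-transferred compounds, and grown at 37 °C for at least 48 hr. Viability was read as ATP luminescence.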
TDP1 cell noCPT: qHTS for Inhibitors of human tyrosyl-DNA phosphodiesterase 1 (TDP1): qHTS in cells in absence of CPT; hit rate 15% among 420,000; DT40 Tdp1-/- hTDP1 cells, no CPT, ATP luminescence, 48 h; Potency, µM (doses to about 46.2 µM), actives largely listed as inhibitors; note: nearly all actives have a fitted effect of over 55% in size
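Luminescent ATP content (CellTiter-Glo) served as the growth readout. Knockout chicken DT40 cells expressing human TDP1 were exposed to compounds without camptothecin for a minimum 48 hr at 37 °C.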
A number is an active result; n = inactive; u = inconclusive; x = not tested or not shown; [ ] = remark or other dose. Rows were chosen to be rich in hits. Some 19% of all compounds tested hit in one or more screens of this group. Unless noted, calls come from the whole dose curve; as a rule, active = well fitted curve in the direction sought with a large enough effect; inconclusive = small, poorly fitted or top-dose-only effect, or another doubt; inactive = no such curve, though single readings can be large; an effect the other way counts as inactive or inconclusive.

SMILES	HT1080NT lethal	ELG1 repair inh	HT1080 IDH1KD tx	IL-1B inflam inh	DT40 TDP1 CPT	TDP1 cell noCPT
CCOC(=O)c1ccc(N2CC3=C(C2=O)C(c2ccc(OC)cc2)NC(=O)N3C)cc1 (stereo not drawn)	x	x	x	x	n	n
CCn1ncc(Br)c1C(=O)Nc1ccc(F)c([N+](=O)[O-])c1	n	n	n	-97.4	n	u
CCN(CC(=O)Nc1c(F)cccc1F)C(=O)CCC(=O)c1ccc(C)cc1	n	u	n	n	n	n
Cc1ccc(CNC(=O)CN2CCN(c3ccc(F)cc3)CC2)cc1	n	n	n	n	n	u
COc1ccc(N2CCN(CCNC(=O)C3CCN(S(=O)(=O)c4cccs4)CC3)CC2)cc1	n	n	n	n	u	u
Cc1ccc2[nH]c(=O)c(CN(CCCN3CCOCC3)Cc3nnnn3C3CCCC3)cc2c1	n	n	u	n	u	n
CCOc1ccccc1NC(=O)c1oc2ccccc2c1NC(=O)C1CCCO1 (stereo not drawn)	n	7.3µM	n	n	16.4µM	9.2µM
CCOC(=O)c1c(CSc2ccccc2)oc2cc(Br)c(O)c(CN(C)C)c12	n	n	n	n	16µM	u
COC(=O)N/N=C/c1cn(CCOc2cccc(OC)c2)c2ccccc12	n	n	n	n	u	21µM
Cc1ccc2c(n1)sc1c(-c3ccc(Br)cc3)c(C#N)c(N)nc12	n	n	n	n	u	18µM
CSc1ccccc1OCc1cc(C(=O)N(C)Cc2ccc3nsnc3c2)no1	n	u	n	n	u	n
COc1ccc(-c2cc3nc(C)c(CCC(=O)Nc4ccccc4C(C)=O)c(C)n3n2)c(OC)c1	x	x	x	x	n	n
CN(C)/C=C/C(=C\C(=O)C(F)(F)F)Nc1ccc(C(F)(F)F)cc1	n	n	n	n	u	18µM
O=C(Nc1cc(Cl)cc(Cl)c1)c1ccc(F)c(S(=O)(=O)NCc2ccccc2Cl)c1	x	x	x	x	n	10µM
Cc1cc(C)c(OCC(=O)Nc2ccccc2N2CCOCC2)c(C)c1	n	0.82µM	u	n	14µM	22µM
Cc1cc2oc(C(=O)Nc3c(C(=O)Nc4ccccc4)oc4ccccc34)cc(=O)c2cc1C	x	x	x	x	n	u
CCOC(=O)N1CCN(c2nc(-c3ccc(Cl)cc3)cs2)CC1	n	u	n	n	n	u
COC(=O)c1ccccc1NC(=S)NC(=O)COc1ccc(C(C)C)cc1	n	n	n	n	n	n
Cc1ccccc1S(=O)Cc1ccc(C(=O)NC2CCCCCC2)o1 (stereo not drawn)	x	x	x	x	18.4µM	u
O=C(CCNC(=O)c1ccccc1Cl)Nc1nc(-c2ccc3ccccc3c2)cs1	n	n	n	u	u	u
Fc1ccccc1/C=N/N1CCN(Cc2ccccc2Cl)CC1	n	u	n	n	u	u
COc1ccc(/C(C)=N/NC(=O)c2cc(C)[nH]n2)c(OC)c1	n	n	n	n	n	n
O=c1[nH]ncc(N2CCN(C(c3ccccc3)c3ccccc3)CC2)c1Cl	n	n	n	n	21µM	10µM
CCCn1nc(C(=O)NC2CCCc3ccccc32)c2ccccc2c1=O (stereo not drawn)	n	16µM	n	u	n	u
CCCc1nc2ccccc2c(C(=O)N(CC)CC(=O)NCc2cccs2)c1CC	n	n	n	n	n	n
SMILES	HT1080NT lethal	ELG1 repair inh	HT1080 IDH1KD tx	IL-1B inflam inh	DT40 TDP1 CPT	TDP1 cell noCPT
Cc1ccc(-n2c(=O)c3c4c(sc3n(Cc3cc(=O)n5cc(Cl)ccc5n3)c2=O)CCC4)cc1C	x	x	x	x	n	n
COc1ccc(C(C)(C)C)cc1NC(=O)c1cc(S(=O)(=O)N(C)C)ccc1N1CCCC1	n	u	n	n	21µM	u
O=C(CSc1nc(-c2ccc(F)cc2)[nH]c1-c1ccccc1)NCC1CCCO1 (stereo not drawn)	x	x	x	x	29µM	16µM
COC(=O)Cn1c(C)nc([N+](=O)[O-])c1Br	n	n	n	u	n	u
Cc1ccc(OCC(=O)NCC(=O)OCc2cc(=O)n3nc(C(C)C)sc3n2)cc1	x	x	x	x	n	n
COCC1CCCN(C(=O)c2cc(COc3ccc(C(C)=O)cc3)on2)C1 (stereo not drawn)	n	x	n	n	n	n
CCOc1ccc(S(=O)(=O)N(CC)CC(=O)NCc2cccnc2)cc1	n	n	n	n	n	n
Cc1cc(C)cc(N(CC(=O)Nc2ccccc2)C2=NC3CS(=O)(=O)CC3S2)c1 (stereo not drawn)	n	n	n	-94	u	u
COc1ccc(-c2nc(C)ncc2-c2ccc(Cl)cc2)c(O)c1	n	n	n	n	15µM	n
Cc1ccc(S(=O)(=O)N2CCOCC2)cc1C(=O)Nc1cc(Cl)ccc1N1CCOCC1	n	n	n	n	23µM	u
Cc1nnc(C)c2c(C)n(Cc3ccc4c(c3)OCO4)c(C)c12	n	n	n	n	13µM	16µM
O=C(COc1ncnc2ccccc12)NCc1ccc2c(c1)OCO2	n	n	n	n	n	n
Cc1ccc2c(C)c(C(=O)N(C)Cc3nccn3C)oc2c1C	n	n	n	n	u	u
O=C(CCCSc1ccc(Cl)cc1)Nc1cc(S(=O)(=O)N2CCOCC2)ccc1O	n	n	n	n	18µM	23µM
CC(=O)NC(c1cccc(F)c1)c1nc(-c2cnc3ccccc3c2)cs1 (stereo not drawn)	n	x	n	n	u	u
C[C@H](O)[C@@H]1CN2CCc3c([nH]c4ccc(-c5ccc6c(c5)OCO6)cc34)[C@@H]2C[C@@H]1N(C)C(=O)Nc1cc(Cl)cc(Cl)c1	9.2µM	x	7.31µM	n	4.11µM	3.26µM
O=C(Cn1c(=O)oc2cc(S(=O)(=O)NCc3ccccc3)ccc21)NCc1ccco1	n	n	n	n	u	u
CC(C)(C)c1ccc(CNc2ccc([N+](=O)[O-])cn2)cc1	n	u	n	n	u	23.1µM
COC(=O)c1ccc(N=C2S/C(=C\c3cc(C)n(-c4cccnc4)c3C)C(=O)N2C)cc1	n	u	n	u	u	18µM
NC(CCc1ccccc1)c1csc(Nc2nccc(C(F)(F)F)n2)n1 (stereo not drawn)	16µM	x	u	n	u	u
Fc1ccc(CN(Cc2ccccc2)C(c2cccs2)c2nnnn2C2CCCCC2)cc1 (stereo not drawn)	n	n	n	n	u	16.4µM
O=C(CSc1nc(-c2ccccc2)cc(C(F)(F)F)n1)N1CCOCC1	n	n	n	n	n	n
CCOc1ccc2nc(N3CCN(C(=O)CS(=O)(=O)c4ccc(F)cc4)CC3)sc2c1	x	x	x	x	15µM	16µM
CC1CCC(NC(=O)C(NS(=O)(=O)c2ccc(Br)cc2)C(C)C)CC1 (stereo not drawn)	n	x	n	n	n	u
CCC1CCCCN1Cc1c(O)ccc2c(=O)c(-c3ccccc3)coc12 (stereo not drawn)	u	u	u	n	7.3µM	10µM
Cc1[nH]n(-c2ncc(-c3ccc(Cl)cc3)s2)c(=O)c1C(c1ccc(Cl)cc1)C(C#N)C#N (stereo not drawn)	u	u	u	u	n	u
COC(=O)c1ccc2c(=O)n(CCCCCC(=O)N3CCN(c4ccc(F)cc4)CC3)c(=O)[nH]c2c1	n	2.9µM	n	n	16µM	12µM
CC1(c2ccccc2Cl)NC(=O)N(CC(=O)Nc2ccc3c(c2)OCO3)C1=O (stereo not drawn)	n	n	n	n	n	n
